# Data as given in paper PMC7862700, “An all-to-all approach to the identification of sequence-specific readers for epigenetic DNA modifications on cytosine”.
# Tests used:
# Test in all cases: DAPPL (digital affinity profiling via proximity ligation, sequencing); 10 mM Tris-HCl pH 7.5, 50 mM NaCl, 1 mM DTT, 4% glycerol, room temperature, 30 min; GST-TFs on glutathione beads, 16-mer random dsDNA library, 0.1% formaldehyde crosslink after washing; high values mean tight binding
# FEV = molecular target: T1, FEV (Homo sapiens, UniProt Q99581 1-238); settings: protein: recombinant; tags: N-terminal GST; dsDNA, one strand shown
# T1 sequence: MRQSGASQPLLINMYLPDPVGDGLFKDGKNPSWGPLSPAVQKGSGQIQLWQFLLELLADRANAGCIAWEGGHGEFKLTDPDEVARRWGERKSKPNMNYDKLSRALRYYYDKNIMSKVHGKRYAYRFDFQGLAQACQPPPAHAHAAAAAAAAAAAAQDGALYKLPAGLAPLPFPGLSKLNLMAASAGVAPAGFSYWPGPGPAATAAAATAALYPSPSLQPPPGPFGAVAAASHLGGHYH
# Summary of the method: (§1)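 Beads coated with glutathione captured GST-fused human transcription factors that had been expressed in yeast, and the factors were then given DNA barcodes and pooled with a tag-only sample. The pools were incubated with 200 nmole of a random double-stranded 16-mer DNA library in Tris/NaCl/DTT/glycerol buffer for 30 min at room temperature, washed, crosslinked with 0.1% formaldehyde and proximity-ligated with BsaI/T4 ligase at 37 °C for 1 h. PCR amplification and Illumina NextSeq500 sequencing came last. Binding signal is each hexamer's read frequency for a factor divided by its frequency for the tag-only sample.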
# ETV5 = ETV5 (Homo sapiens, UniProt P41161 1-510); settings: protein: recombinant; tags: N-terminal GST; dsDNA, one strand shown
# Chain of ETV5 (P41161 whole entry): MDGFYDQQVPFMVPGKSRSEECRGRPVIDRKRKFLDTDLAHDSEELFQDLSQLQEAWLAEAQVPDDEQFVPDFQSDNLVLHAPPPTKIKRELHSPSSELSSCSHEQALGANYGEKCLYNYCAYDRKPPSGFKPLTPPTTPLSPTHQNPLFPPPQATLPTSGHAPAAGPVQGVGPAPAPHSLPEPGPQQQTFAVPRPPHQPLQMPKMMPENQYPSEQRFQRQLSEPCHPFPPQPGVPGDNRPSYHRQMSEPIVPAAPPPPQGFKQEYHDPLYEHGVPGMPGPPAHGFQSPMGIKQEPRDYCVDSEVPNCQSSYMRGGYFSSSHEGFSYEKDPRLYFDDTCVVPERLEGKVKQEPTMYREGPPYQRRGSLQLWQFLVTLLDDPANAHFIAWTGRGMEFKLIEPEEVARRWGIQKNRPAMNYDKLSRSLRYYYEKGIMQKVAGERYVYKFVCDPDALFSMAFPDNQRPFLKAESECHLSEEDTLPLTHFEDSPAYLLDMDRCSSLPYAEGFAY
# Summary of the method: as §1
# HSF1 = HSF1 (Homo sapiens, UniProt Q00613 1-529); settings: protein: recombinant; tags: N-terminal GST; chain copies: 3; dsDNA, one strand shown
# Chain of HSF1 (Q00613 whole entry): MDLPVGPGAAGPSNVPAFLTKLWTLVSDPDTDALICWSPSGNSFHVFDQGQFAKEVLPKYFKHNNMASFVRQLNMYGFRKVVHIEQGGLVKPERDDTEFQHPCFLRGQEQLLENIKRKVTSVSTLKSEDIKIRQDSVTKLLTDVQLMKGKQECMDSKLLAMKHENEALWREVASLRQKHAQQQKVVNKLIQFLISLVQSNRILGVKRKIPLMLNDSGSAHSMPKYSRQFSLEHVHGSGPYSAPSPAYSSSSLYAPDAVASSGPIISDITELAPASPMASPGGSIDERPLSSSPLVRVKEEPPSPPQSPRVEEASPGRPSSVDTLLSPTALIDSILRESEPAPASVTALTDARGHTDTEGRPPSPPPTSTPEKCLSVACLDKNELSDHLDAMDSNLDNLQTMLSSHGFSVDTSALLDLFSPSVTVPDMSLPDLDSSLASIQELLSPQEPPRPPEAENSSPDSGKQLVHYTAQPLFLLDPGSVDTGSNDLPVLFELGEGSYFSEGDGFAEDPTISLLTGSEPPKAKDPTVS
# Summary of the method: as §1
# SPIC = molecular target: T2, SPIC (Homo sapiens, UniProt Q8N5J4 1-248); settings: protein: recombinant; tags: N-terminal GST; dsDNA, one strand shown
# T2 sequence: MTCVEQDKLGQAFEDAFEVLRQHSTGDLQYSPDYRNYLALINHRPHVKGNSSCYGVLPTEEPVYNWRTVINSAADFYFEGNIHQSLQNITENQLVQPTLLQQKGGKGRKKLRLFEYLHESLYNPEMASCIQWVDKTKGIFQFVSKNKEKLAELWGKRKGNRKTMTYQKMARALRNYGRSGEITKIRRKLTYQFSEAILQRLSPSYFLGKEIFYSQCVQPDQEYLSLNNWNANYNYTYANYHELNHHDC
# Summary of the method: as §1
# ELF4 = ELF4 (Homo sapiens, UniProt Q99607 1-663); settings: protein: recombinant; tags: N-terminal GST; dsDNA, one strand shown
# Chain of ELF4 (Q99607 whole entry): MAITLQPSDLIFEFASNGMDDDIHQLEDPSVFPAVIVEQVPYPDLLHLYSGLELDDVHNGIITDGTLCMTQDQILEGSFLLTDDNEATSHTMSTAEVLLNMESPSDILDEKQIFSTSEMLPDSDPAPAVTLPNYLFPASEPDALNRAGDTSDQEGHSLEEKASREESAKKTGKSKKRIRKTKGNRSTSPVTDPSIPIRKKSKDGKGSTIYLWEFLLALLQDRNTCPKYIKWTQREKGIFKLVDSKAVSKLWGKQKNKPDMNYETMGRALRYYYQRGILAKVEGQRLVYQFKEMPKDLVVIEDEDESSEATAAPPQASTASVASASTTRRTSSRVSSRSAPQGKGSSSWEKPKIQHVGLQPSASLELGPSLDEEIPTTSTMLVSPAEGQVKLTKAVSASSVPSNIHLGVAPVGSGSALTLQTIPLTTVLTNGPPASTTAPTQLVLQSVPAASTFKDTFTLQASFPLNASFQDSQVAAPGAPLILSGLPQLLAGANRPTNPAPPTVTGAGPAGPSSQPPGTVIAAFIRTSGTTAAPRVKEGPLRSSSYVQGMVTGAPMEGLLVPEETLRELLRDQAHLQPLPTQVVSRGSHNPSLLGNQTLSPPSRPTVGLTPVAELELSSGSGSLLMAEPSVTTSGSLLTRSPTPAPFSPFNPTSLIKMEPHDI
# Summary of the method: as §1
# ELK4 = molecular target: T3, ELK4 (Homo sapiens, UniProt P28324-2 1-405); settings: protein: recombinant; tags: N-terminal GST; dsDNA, one strand shown
# T3 sequence: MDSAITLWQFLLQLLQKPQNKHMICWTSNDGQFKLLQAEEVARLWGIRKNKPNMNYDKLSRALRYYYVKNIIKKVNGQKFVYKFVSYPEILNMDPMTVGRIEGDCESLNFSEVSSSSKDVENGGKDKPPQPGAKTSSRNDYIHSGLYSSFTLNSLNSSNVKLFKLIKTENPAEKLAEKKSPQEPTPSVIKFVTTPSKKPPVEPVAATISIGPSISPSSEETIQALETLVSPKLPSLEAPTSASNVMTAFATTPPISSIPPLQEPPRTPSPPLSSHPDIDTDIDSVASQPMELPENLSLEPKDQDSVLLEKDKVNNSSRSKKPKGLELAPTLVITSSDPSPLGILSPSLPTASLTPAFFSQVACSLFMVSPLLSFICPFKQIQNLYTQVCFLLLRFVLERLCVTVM
# Summary of the method: as §1
# ETV2 = molecular target: T4, ETV2 (Homo sapiens, UniProt O00321 1-342); settings: protein: recombinant; tags: N-terminal GST; dsDNA, one strand shown
# T4 sequence: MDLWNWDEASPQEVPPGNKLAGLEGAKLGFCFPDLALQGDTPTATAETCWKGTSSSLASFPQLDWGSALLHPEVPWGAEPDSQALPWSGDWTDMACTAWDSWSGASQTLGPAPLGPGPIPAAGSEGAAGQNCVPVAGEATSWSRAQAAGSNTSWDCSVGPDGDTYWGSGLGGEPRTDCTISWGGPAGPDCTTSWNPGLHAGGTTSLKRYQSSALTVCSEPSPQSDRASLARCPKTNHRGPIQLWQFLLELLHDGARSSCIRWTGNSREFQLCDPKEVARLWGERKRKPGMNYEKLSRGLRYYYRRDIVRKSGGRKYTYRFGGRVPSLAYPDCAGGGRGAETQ
# Summary of the method: as §1
# ELF3 = molecular target: T5, ELF3 (Homo sapiens, UniProt P78545 1-371); settings: protein: recombinant; tags: N-terminal GST; dsDNA, one strand shown
# T5 sequence: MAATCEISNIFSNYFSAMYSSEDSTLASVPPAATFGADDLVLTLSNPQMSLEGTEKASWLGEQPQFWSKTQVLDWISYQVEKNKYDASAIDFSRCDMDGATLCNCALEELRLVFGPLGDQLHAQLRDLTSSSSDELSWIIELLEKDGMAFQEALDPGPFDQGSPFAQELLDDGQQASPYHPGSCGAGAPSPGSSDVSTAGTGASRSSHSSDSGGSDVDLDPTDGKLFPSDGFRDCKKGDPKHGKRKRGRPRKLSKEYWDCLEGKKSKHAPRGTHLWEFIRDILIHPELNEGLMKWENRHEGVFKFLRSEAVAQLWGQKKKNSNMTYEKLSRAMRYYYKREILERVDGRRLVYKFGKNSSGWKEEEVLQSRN
# Summary of the method: as §1
# CRX = CRX (Homo sapiens, UniProt O43186 1-299); settings: protein: recombinant; tags: N-terminal GST; dsDNA, one strand shown
# Chain of CRX (O43186 whole entry): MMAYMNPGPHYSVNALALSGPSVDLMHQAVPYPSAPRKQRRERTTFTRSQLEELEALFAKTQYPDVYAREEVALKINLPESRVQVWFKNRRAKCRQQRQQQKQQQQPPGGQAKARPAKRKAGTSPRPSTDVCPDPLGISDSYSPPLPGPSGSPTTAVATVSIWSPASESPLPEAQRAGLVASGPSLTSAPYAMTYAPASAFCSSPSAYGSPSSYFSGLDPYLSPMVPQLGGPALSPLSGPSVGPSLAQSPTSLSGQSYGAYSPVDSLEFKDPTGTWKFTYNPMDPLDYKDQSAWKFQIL
# Summary of the method: as §1
# ETV1 = ETV1 (Homo sapiens, UniProt P50549 1-477); settings: protein: recombinant; tags: N-terminal GST; dsDNA, one strand shown
# Chain of ETV1 (P50549 whole entry): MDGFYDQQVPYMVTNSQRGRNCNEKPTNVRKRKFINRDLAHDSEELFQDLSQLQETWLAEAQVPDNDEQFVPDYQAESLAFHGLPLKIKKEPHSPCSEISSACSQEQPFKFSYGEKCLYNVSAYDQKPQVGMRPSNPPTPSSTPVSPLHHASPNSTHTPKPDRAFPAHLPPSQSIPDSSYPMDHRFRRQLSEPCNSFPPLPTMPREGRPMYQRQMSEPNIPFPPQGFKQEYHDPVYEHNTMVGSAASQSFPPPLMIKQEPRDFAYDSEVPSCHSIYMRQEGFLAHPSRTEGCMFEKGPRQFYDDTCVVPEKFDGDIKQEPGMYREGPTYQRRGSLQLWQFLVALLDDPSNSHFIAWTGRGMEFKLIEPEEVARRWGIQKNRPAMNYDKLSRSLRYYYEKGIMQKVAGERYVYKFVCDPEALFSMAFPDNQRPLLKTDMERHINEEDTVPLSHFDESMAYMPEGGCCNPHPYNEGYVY
# Summary of the method: as §1
# ERF = molecular target: T6, ERF (Homo sapiens, UniProt P50548 1-548); settings: protein: recombinant; tags: N-terminal GST; dsDNA, one strand shown
# T6 sequence: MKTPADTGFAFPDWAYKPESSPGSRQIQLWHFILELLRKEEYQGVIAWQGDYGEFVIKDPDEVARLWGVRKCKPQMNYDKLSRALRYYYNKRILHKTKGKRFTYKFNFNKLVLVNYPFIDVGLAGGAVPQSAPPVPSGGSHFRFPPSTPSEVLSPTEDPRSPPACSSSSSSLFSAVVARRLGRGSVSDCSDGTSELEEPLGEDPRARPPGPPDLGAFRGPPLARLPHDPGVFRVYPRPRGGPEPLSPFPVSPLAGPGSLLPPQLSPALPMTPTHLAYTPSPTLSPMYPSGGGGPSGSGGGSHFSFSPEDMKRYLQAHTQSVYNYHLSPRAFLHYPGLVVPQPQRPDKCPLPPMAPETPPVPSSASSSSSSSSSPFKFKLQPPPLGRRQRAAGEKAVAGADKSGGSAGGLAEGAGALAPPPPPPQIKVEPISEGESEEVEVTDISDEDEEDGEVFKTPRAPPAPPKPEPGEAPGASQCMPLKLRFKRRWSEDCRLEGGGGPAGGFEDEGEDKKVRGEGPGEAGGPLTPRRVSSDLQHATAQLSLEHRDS
# Summary of the method: as §1
# ETV3L = molecular target: T7, ETV3L (Homo sapiens, UniProt Q6ZN32 1-361); settings: protein: recombinant; tags: N-terminal GST; dsDNA, one strand shown
# T7 sequence: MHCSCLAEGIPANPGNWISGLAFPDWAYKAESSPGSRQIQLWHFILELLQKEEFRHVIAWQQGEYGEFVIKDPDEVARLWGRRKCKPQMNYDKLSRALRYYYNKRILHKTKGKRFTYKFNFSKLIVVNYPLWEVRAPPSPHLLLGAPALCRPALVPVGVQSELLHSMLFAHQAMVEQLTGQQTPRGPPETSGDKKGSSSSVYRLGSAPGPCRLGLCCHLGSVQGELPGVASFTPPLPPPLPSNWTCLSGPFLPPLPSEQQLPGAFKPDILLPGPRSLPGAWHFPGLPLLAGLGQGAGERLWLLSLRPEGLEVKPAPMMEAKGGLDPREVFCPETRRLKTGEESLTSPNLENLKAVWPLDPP
# Summary of the method: as §1
# ETS2 = molecular target: T8, ETS2 (Homo sapiens, UniProt P15036 1-469); settings: protein: recombinant; tags: N-terminal GST; dsDNA, one strand shown
# T8 sequence: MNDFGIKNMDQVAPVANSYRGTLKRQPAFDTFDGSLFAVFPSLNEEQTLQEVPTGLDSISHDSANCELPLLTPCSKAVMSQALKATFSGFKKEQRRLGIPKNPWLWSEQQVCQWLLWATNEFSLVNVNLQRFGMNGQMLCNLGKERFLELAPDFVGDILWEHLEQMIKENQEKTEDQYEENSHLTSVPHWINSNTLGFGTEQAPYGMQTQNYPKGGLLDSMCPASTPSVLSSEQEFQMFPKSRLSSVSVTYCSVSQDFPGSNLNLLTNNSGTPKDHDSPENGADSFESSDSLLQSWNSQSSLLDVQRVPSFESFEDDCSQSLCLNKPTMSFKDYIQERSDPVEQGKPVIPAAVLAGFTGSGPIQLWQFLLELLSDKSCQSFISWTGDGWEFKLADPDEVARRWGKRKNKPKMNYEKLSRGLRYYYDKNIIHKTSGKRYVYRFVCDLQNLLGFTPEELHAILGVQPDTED
# Summary of the method: as §1
# SPDEF = molecular target: T9, SPDEF (Homo sapiens, UniProt O95238 1-335); settings: protein: recombinant; tags: N-terminal GST; dsDNA, one strand shown
# T9 sequence: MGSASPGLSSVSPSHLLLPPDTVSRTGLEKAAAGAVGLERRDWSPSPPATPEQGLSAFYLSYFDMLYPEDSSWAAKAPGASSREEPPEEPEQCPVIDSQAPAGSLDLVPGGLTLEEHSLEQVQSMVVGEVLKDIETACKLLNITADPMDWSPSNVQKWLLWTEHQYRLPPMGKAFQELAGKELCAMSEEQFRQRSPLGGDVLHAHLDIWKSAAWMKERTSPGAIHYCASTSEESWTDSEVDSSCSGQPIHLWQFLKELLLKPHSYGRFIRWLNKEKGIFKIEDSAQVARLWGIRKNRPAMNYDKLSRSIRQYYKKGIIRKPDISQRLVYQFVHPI
# Summary of the method: as §1
# ETV7 = molecular target: T10, ETV7 (Homo sapiens, UniProt Q9Y603 1-341); settings: protein: recombinant; tags: N-terminal GST; dsDNA, one strand shown
# T10 sequence: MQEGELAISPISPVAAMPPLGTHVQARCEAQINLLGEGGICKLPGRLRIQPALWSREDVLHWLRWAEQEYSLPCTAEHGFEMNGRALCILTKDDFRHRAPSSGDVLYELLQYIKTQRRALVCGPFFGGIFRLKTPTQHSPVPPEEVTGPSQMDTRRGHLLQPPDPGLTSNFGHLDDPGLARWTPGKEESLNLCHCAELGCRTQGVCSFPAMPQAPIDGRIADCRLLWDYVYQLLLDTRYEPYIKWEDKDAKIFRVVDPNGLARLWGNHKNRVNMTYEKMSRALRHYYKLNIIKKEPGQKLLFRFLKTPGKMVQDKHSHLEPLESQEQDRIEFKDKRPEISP
# Summary of the method: as §1
# ELF5 = molecular target: T11, ELF5 (Homo sapiens, UniProt Q9UKW6-2 1-255); settings: protein: recombinant; tags: N-terminal GST; dsDNA, one strand shown
# T11 sequence: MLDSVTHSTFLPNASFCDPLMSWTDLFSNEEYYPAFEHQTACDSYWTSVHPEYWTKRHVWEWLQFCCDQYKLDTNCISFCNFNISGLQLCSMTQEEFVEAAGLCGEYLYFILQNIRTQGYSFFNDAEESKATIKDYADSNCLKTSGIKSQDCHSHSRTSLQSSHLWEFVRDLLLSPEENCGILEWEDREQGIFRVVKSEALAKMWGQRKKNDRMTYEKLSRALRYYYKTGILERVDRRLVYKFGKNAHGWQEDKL
# Summary of the method: as §1
# ETV3 = molecular target: T12, ETV3 (Homo sapiens, UniProt P41162-2 1-143); settings: protein: recombinant; tags: N-terminal GST; dsDNA, one strand shown
# T12 sequence: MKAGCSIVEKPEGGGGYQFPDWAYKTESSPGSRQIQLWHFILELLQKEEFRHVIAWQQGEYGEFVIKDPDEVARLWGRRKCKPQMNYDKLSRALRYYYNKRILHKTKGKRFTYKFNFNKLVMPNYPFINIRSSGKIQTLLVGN
# Summary of the method: as §1
# ETV6 = ETV6 (Homo sapiens, UniProt P41212 1-452); settings: protein: recombinant; tags: N-terminal GST; dsDNA, one strand shown
# Chain of ETV6 (P41212 whole entry): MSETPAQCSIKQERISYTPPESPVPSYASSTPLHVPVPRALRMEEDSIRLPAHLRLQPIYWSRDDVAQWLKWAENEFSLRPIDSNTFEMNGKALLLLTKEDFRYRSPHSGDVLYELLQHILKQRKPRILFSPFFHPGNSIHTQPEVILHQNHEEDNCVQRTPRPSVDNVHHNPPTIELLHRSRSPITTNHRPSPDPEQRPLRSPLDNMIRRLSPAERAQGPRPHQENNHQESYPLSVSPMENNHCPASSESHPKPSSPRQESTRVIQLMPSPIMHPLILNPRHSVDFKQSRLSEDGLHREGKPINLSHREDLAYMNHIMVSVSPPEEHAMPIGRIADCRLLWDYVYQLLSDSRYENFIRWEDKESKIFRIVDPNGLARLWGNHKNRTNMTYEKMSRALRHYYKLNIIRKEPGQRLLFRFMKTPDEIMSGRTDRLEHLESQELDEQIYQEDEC
# Summary of the method: as §1
sequence,measurement,setting,value
TATATG,binding signal,FEV,"1.33 fold enrichment (6-mer frequency, TF over GST control)"
same,binding signal,ETV5,"1.34 fold enrichment (6-mer frequency, TF over GST control)"
same,binding signal,HSF1,"1.28 fold enrichment (6-mer frequency, TF over GST control)"
same,binding signal,SPIC,"1.47 fold enrichment (6-mer frequency, TF over GST control)"
same,binding signal,ELF4,"1.31 fold enrichment (6-mer frequency, TF over GST control)"
same,binding signal,ELK4,"1.65 fold enrichment (6-mer frequency, TF over GST control)"
same,binding signal,ETV2,"1.25 fold enrichment (6-mer frequency, TF over GST control)"
same,binding signal,ELF3,"1.46 fold enrichment (6-mer frequency, TF over GST control)"
same,binding signal,CRX,"1.44 fold enrichment (6-mer frequency, TF over GST control)"
same,binding signal,ETV1,"1.33 fold enrichment (6-mer frequency, TF over GST control)"
same,binding signal,ERF,"1.48 fold enrichment (6-mer frequency, TF over GST control)"
same,binding signal,ETV3L,"1.35 fold enrichment (6-mer frequency, TF over GST control)"
same,binding signal,ETS2,"1.38 fold enrichment (6-mer frequency, TF over GST control)"
same,binding signal,SPDEF,"1.29 fold enrichment (6-mer frequency, TF over GST control)"
same,binding signal,ETV7,"1.29 fold enrichment (6-mer frequency, TF over GST control)"
same,binding signal,ELF5,"1.39 fold enrichment (6-mer frequency, TF over GST control)"
same,binding signal,ETV3,"1.41 fold enrichment (6-mer frequency, TF over GST control)"
same,binding signal,ETV6,"1.34 fold enrichment (6-mer frequency, TF over GST control)"
